Compounds with a hit are over-represented: about 1.8% of the library has one in this group of screens.
GC-A act: GC-A (human) enzyme activation; AID 1671463; 370,000 tested, 0.14% active; P16066; HEK293 GC-A cells, cGMP TR-FRET, EC30 ANP; 0% at EC30 ANP, 100% saturating ANP; activation, % at 10 µM; in the data active means activation above about 40%
Target sequence (P16066 whole entry, looked up): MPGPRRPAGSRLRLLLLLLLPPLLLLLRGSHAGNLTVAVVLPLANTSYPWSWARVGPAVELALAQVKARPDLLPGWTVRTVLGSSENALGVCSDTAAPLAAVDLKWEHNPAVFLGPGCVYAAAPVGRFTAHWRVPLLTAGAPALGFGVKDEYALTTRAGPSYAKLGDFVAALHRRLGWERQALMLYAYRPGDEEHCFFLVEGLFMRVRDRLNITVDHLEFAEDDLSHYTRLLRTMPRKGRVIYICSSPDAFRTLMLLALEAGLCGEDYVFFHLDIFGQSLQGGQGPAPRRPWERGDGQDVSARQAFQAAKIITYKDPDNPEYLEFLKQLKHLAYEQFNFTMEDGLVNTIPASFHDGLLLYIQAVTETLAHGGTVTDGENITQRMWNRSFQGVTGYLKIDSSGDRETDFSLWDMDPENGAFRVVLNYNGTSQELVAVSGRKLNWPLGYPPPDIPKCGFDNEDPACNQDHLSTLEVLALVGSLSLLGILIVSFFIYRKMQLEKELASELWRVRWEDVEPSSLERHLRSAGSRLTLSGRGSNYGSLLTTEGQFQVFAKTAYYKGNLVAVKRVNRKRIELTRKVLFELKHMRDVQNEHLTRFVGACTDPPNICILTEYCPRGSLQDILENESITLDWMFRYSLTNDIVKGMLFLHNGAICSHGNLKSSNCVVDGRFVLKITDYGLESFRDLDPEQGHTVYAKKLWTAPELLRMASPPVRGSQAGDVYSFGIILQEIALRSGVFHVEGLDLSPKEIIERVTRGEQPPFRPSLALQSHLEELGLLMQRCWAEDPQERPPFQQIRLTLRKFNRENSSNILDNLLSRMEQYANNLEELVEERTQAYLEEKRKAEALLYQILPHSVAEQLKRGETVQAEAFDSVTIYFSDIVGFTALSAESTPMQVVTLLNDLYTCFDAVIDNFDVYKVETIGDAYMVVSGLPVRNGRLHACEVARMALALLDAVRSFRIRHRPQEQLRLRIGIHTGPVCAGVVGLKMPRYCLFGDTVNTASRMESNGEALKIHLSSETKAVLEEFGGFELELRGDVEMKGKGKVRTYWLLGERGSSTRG
Granule exo inh: blocks lytic granule exocytosis | TALL-104 LAMP-1 surface exposure, flow cytometry; cells stimulated with thapsigargin and PMA | inhibition, % at 10 µM | 360,000 tested, 0.66% active | AID 651702;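 active means inhibition above about 55%, limit read from the data; inconclusive means no clear call, values can overlap the other calls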
Myeloid diff MLP: myeloid differentiation induction; 360,000 tested, 1% active; calls only at 10 µM; ER-HoxA9 myeloid progenitors, lysozyme-GFP differentiation, flow cytometry;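 active means normalized GFP-positive differentiation at or above the plate's own cutoff, the solvent-only control mean plus 3 SD; inconclusive means no clear call, values can overlap the other calls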;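 further: cells exposed to compound for four days before flow analysis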
NPR2 activator: GC-B (human) receptor activation | activation, % at 10 µM | 370,000 tested, 0.11% active | HEK293-GC-B cells, CNP EC30, cGMP TR-FRET; 0% at EC30 CNP, 100% saturating CNP | AID 1920062;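 active means activation at 10 µM reaching about 35% in either raw or pattern-adjusted values, limit read from the data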
Granule exo CP1: blocks lytic granule exocytosis; 1,500 tested, 11% active; inhibition, % at 10 µM; TALL-104 cells, LAMP-1 externalization, flow cytometry; stimulated with PMA plus thapsigargin; shares compounds with Granule exo inh; in the data active means inhibition above about 60%
Numbers stand for hits; i = inactive; ? = inconclusive; nt = not tested or not shown; + = active, no number.

SMILES | GC-A act | Granule exo inh | Myeloid diff MLP | NPR2 activator | Granule exo CP1
CC(=O)Nc1ccc2c(=O)n(-c3ccccc3)sc2c1 | i | 69.4 | i | i | 62.0
O=C(Nc1nc2ccccc2n1CCN1CCOCC1)c1ccc(COc2ccccc2Br)o1 | i | 70.2 | i | i | 80.5
Cc1[nH]c2ccccc2c1C(c1ccccn1)N1CCC(C(N)=O)CC1 (stereo not given) | i | 56.8 | i | i | i
Cn1c(=O)c2cc(S(=O)(=O)N3CCN(c4ccccc4Cl)CC3)ccc2n(C)c1=O | i | nt | nt | i | nt
O=C(O)C1CCCCC1C(=O)NCCCn1ccnc1 (stereo not given) | i | i | i | i | nt
Fc1ccc(C2=NN(c3ccccc3)C(c3ccco3)C2)cc1 (stereo not given) | i | i | i | i | nt
COCCCn1c(SCc2ccccc2)nc2cc(OC)c(OC)cc2c1=N | i | 84.0 | i | i | i
CCCCC1CC2=C(C(=O)OC(C)(C)O2)C(c2ccc3ccccc3c2)O1 (stereo not given) | i | i | i | i | nt
CCc1cc2ccc(C)cc2nc1SCC(=O)c1ccc(NC(C)=O)cc1 | nt | i | i | nt | nt
CCOC(=O)C1=NOC(C(=O)NC2CCCC2)(C(=O)c2ccc(OC)cc2)C1 (stereo not given) | i | nt | nt | i | nt
Clc1ccc(-c2cn(-c3ccccc3)c3[n+]2CCS3)cc1 | i | i | nt | i | nt
c1ccc(CCNc2ccnc3cc4ccccc4cc23)cc1 | i | 55.6 | nt | i | 91.7
Cc1cc(N=O)no1 | i | nt | nt | i | nt
CCN(CC)CCSc1nnc2c3cc(C)ccc3n(Cc3ccccc3)c2n1 | i | 64.0 | i | i | i
Cc1cccc(C(=O)Nc2cccc(C(=O)N/N=C/c3ccncc3)c2)c1 | i | i | i | i | nt
COc1ccccc1Cc1c(-c2ccco2)nc2c(C)cc(Br)cn12 | nt | i | nt | nt | nt
O=C(c1cccc(C(F)(F)F)c1)N1CCC(=O)N(C(CO)Cc2ccccc2)CC1 (stereo not given) | i | 80.4 | i | i | i
COc1cccc(/C=N/Nc2ccccc2C(=O)O)c1O | i | i | i | i | nt
CC1(C)CN(C2CCCCC2)C(=O)[C@H]1CC(=O)Nc1ccccc1 | i | i | i | i | nt
Cn1cc(Cc2ccc(C(=O)N3CCN(Cc4ccccc4)CC3)cn2)c2ccccc21 | i | i | i | i | nt
O=C(NCc1ccccc1)C1(c2ccccc2)CCN(S(=O)(=O)c2ccccc2)CC1 | i | 62.7 | i | i | i
COc1ccccc1CC(=O)c1ccc(OCc2ccccc2)cc1 | i | 81.1 | i | i | i
COc1ccc(F)cc1CSc1nnnn1-c1ccc(O)cc1 | i | i | i | i | nt
CCN1CCc2c(sc(NC(=O)c3ccc4ccccc4c3)c2C(N)=O)C1 | i | i | ? | i | nt
COc1ccc(OC)c(Nc2nc(C3CC3)nc3c2nnn3Cc2ccccc2)c1 | i | 60.1 | i | i | i
SMILES | GC-A act | Granule exo inh | Myeloid diff MLP | NPR2 activator | Granule exo CP1
CCOc1ccc(-n2c(SCC(=O)Nc3ccc4cn[nH]c4c3)nnc2-c2ccc(C(C)(C)C)cc2)cc1 | i | nt | nt | i | nt
O=C(Oc1ccc([N+](=O)[O-])cc1)O[C@H]1CC[C@@]23CCCN2C(=O)CCC[C@H]3C1 | i | nt | nt | i | nt
COc1ccc(C(CCNCc2ccc(OC(C)C)cc2)C(C)C)cc1 (stereo not given) | i | 78.4 | i | i | i
CCOC(=O)N1CCN(C(=O)CCN2C(=O)/C(=C\c3ccc(OC)c(OC)c3)SC2=S)CC1 | i | i | i | i | nt
CNC(=O)c1c(NC(=O)c2ccc(S(=O)(=O)N(C)c3ccccc3)cc2)sc2c1CCN(C(C)C)C2 | i | nt | nt | i | nt
C[C@H](c1ccccc1)N1C[C@H](COCc2ccccc2)Oc2cc(N3CC[C@H](N(C)C)C3)ccc2S1(=O)=O | i | 67.6 | i | i | i
Cc1ccc(-n2c(C)cc3c2CC(C)(C)CC3=O)cc1C | i | i | i | i | nt
O=C(CSc1nc2ccccc2n1-c1ccccc1)Nc1ncc(Cl)cc1Cl | i | i | i | i | nt
COC(=O)[C@]1(Cc2ccccc2)N[C@H](CN(C)C(=O)C2CCCCC2)[C@@H]2C(=O)N(C)C(=O)[C@@H]21 | i | i | i | i | nt
CCOc1cc(/C=C2\CN(C)C/C(=C\c3ccc(O)c(OCC)c3)C2=O)ccc1O | i | i | ? | i | nt
C[C@@H]1ON(C)[C@H]2C[C@H]3c4[nH]c5c(-c6ccccc6F)cccc5c4CCN3C[C@@H]12 | i | nt | nt | i | nt
Cc1ccc(-c2nnc(CSc3nnc(COc4ccccc4)n3-c3ccc(C)cc3)o2)cc1 | i | 76.0 | i | i | i
CC1CCN(S(=O)(=O)c2cn(CC(=O)Nc3ccc(C#N)cc3)cn2)CC1 | i | i | i | i | nt
CC(C)(C)OC(=O)C[C@H]1C/C=C\C[C@H](CC(=O)N[C@H](CO)Cc2ccccc2)C(=O)N[C@H](Cc2ccccc2)COC1=O | i | i | i | i | nt
O=C1CC(/C=C/c2ccccn2)=Nc2ccccc2N1 | i | i | i | i | nt
Cc1cc(C)cc(N2C(N)=NC(N)=NC2c2cccc(Cl)c2)c1 (stereo not given) | i | i | i | i | nt
CCCCSCCCNC(=O)c1ccc(CS(=O)(=O)c2ccccc2OC)o1 | i | 94.0 | i | i | i
CC(C)Nc1ccc(Nc2ccnc3cc4ccccc4cc23)cc1 | i | 78.9 | nt | i | i
Cc1ccc(CNC(=O)c2ccc(N(C)S(=O)(=O)c3ccccc3)cc2)cc1 | i | 66.6 | ? | i | i
Cn1c(Cl)c(C(=O)Nc2ccc(Cl)cc2)c2ccccc21 | i | 68.7 | i | i | i
Cc1ccc(CN(C)C(=O)c2c(C)nn(-c3ccccc3)c2C)cc1 | i | 67.1 | i | i | i
Cc1cc(C)n2c(NC3CCCC3)c(-c3ccc(F)cc3)nc2n1 | i | i | i | i | nt
O=C(Nc1nc2ccc(SC(F)F)cc2s1)c1ccc(NS(=O)(=O)c2ccc(F)c(F)c2)cc1 | i | 75.9 | i | i | 103.6
Cc1cc(C(=O)CN2C(=O)NC(C)(c3ccc(F)c(F)c3)C2=O)c(C)n1C1CC1 (stereo not given) | i | 60.2 | i | i | i
CC(C)(C)NC(=O)CN1C(=O)NC(c2ccccc2)(c2ccccc2)C1=O | i | 84.7 | i | i | i
SMILES | GC-A act | Granule exo inh | Myeloid diff MLP | NPR2 activator | Granule exo CP1
Cn1cnnc1SCC(=O)Nc1cc(C(F)(F)F)ccc1N1CCOCC1 | i | i | i | i | nt
Cc1cccc(NC(=O)CN2C(=O)N/C(=C/c3ccc(C)o3)C2=O)c1 | i | 84.8 | i | i | i
O=C(c1ccco1)N(CCC(c1ccccc1)c1ccco1)Cc1ccc(F)cc1 (stereo not given) | i | 59.0 | + | i | i
CCOc1ccccc1CNC(=O)CCn1ccc2cc(S(=O)(=O)N3CCCCC3)ccc21 | i | 62.1 | i | i | i
CC(=O)NC(c1cccs1)c1cc(Cl)c2ccccc2c1O (stereo not given) | i | 72.6 | i | i | i
O=c1c2ccccc2sn1-c1ccccc1 | i | 99.4 | i | i | 105.3

Screening data (PubChem BioAssay)
